# PubChem BioAssay AID793 (The Scripps Research Institute Molecular Screening Center, 2007)
# The whole screen tested about 140,000 compounds, of which about 1,400 (1%) were called active. No stated cut-off is given here; in the data, active means inhibition above about 17%; inactive means the rest. The sample as a whole holds a higher share of actives than the screen did.
# Biological target: Neuropeptide Y receptor type 2 (Homo sapiens) (UniProt P49146)
# Test: NPY-Y2 receptor antagonists, primary screen, cell-based (AID 793);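 further: 0% = vehicle with agonist challenge and 100% = reference antagonist with challenge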
# Conditions: NPY-Y2 expressing cells, antagonist mode; at 2.7 µM; hits give high values
# Chain of Neuropeptide Y receptor type 2 (Homo sapiens) (P49146 whole entry, looked up): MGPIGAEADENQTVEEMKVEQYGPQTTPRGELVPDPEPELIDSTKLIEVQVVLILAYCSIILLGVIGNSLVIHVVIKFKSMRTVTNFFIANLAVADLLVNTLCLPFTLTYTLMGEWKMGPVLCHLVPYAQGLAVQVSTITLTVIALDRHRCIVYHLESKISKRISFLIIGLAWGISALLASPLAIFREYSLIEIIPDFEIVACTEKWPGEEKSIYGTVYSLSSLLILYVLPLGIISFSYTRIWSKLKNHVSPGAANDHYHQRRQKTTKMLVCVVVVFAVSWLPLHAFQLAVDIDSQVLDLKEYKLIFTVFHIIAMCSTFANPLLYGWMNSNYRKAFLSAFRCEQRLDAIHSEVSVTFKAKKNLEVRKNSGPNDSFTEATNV
row,Structure (SMILES),inhibition
1,O=C(CCNS(=O)(=O)c1ccccc1)Nc1ccc(Cl)cc1C(=O)c1ccccc1,2.34% (inactive)
2,O=C(COC(=O)c1ccccc1)Nc1ccc(Cl)cc1C(=O)c1ccccc1,34.7% (active)
3,CN1CCN(Cc2ccc(OC(F)(F)F)cc2)CC1,3.95% (inactive)
4,CN1CCN(C(=S)SCC(=O)Nc2ccc(Cl)cc2C(=O)c2ccccc2)CC1,6.46% (inactive)
5,CCOC(=O)c1c(-c2ccccc2)oc2ccc(OC(=O)N(C)C)cc12,4.26% (inactive)
